# Assay results taken from PubChem BioAssay (NCATS).
# Results filed as inconclusive are left out. A number with no mark means an inactive call. Active and inactive are the calls of the source. Calls come from the whole dose curve; as a rule, active = well fitted inhibition curve with a large enough effect; inconclusive = small, poorly fitted or top-dose-only effect; inactive = flat fitted curve, though single readings scatter.
# Tested on: HaCat
# Assay: Cytotoxic Profiling of Annotated Libraries Using Quantitative High-Throughput Screening (AID 1296008); note: nearly all actives have a fitted effect of over 60% in size
# Conditions: Five cell lines viability, CellTiter-Glo ATP luminescence, 48-72 h; max response: hits give low values
# Summary of the method: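 Compounds were pin-transferred onto cells and incubated 48 or 72 hr at 37 degree Celsius, 95% humidity. CellTiter-Glo was added, plates sat 10 min at room temperature, then ATP-coupled luminescence was imaged as the viability read-out.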
# % is set by controls: 0 for no effect and ±100 for the full control effect.
SMILES,outcome,max response
C/C=C(\C)C(=O)OC1CC2C(C)(C)OC(=O)CC(OC(C)=O)C2(C)C2CC(OC(=O)C(C)C)C3(C)C(c4ccoc4)CC4OC43C12C (stereo unspecified),inactive,–
CC(C)[C@@H](CN1CC[C@@](C)(c2cccc(O)c2)[C@@H](C)C1)NC(=O)[C@H]1Cc2ccc(O)cc2CN1,inactive,–
Cc1cn(C[C@H](N)C(=O)O)c(=O)n(Cc2cc(-c3ccccc3)sc2C(=O)O)c1=O,–,-2.49%
C[C@@]12C[C@@H](c3ccoc3)OC(=O)C1CC[C@]1(C)[C@H]2[C@H]2C=C[C@]1(O)C(=O)O2 (stereo partly specified),–,-0.33%
COC1CC(O[C@H]2CC[C@@]3(C)C(=CCC4C3C(O)[C@@H](O)[C@]3(C)[C@@H](C(C)=O)CC[C@]43O)C2)OC(C)C1OC1CC(OC)C(OC2OC(C)C(O)C(O)C2O)C(C)O1 (stereo partly specified),inactive,–
CN1CCC[C@@H]1Cc1c[nH]c2ccc(Nc3ncccc3[N+](=O)[O-])cc12,–,-5.05%
COc1cc2c(cc1OC)[C@@]13CCN4CC5=CCO[C@H]6CC(=O)N2[C@H]1[C@H]6[C@H]5C[C@H]43,–,-7.03%
CCc1[nH]c2ccc(OC)cc2c1CCN(C)C,–,1.59%
C/C=C(\C)C(=O)OC1C(C)OC(OC2C(C)OC(OC3CCC4(C)C(=CCC5C4CCC4(C)C(C(C)OC6OC(COC7OC(CO)C(O)C(O)C7O)C(O)C(O)C6O)CCC54O)C3)CC2OC)C(O)C1OC (stereo unspecified),inactive,–
Oc1ccc2c3c1O[C@H]1[C@H](N(CCCl)CCCl)CC[C@@]4(O)[C@@H](C2)N(CC2CC2)CC[C@]314,–,-4.26%
COC(=O)C1(C)CCC(=O)C2(C)c3c(O)cc(C(C)C)cc3C(O)C(OC(C)=O)C12 (stereo unspecified),–,-0.878%
